A number with no mark means an inactive call. Calls of active or inactive are those of the source. Calls follow the shape of the full dose curve.
% is scaled to controls: 0 for no effect and ±100 for the full control effect.

Chain of Estrogen receptor (Homo sapiens) (P03372 whole entry, looked up): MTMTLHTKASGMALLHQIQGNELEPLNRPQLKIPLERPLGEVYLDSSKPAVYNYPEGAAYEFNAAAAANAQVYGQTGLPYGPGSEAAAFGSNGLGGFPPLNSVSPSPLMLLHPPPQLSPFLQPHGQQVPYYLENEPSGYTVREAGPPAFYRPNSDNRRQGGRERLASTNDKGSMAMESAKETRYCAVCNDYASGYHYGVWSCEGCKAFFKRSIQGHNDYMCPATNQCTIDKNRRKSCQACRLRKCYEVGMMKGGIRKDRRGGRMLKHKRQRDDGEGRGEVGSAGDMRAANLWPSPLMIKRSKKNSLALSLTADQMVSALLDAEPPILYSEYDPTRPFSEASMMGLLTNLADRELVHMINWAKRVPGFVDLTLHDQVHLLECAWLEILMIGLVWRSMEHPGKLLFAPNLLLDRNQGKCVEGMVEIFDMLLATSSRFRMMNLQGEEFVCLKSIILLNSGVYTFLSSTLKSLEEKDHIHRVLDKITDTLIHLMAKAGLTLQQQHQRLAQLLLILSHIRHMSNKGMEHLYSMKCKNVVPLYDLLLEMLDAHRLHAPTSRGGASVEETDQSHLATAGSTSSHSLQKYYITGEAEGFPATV

The target of the experiment is Estrogen receptor (Homo sapiens) (UniProt P03372). As to the kind of experiment: qHTS assay to identify small molecule agonists of the estrogen receptor alpha (ER-alpha) signaling pathway in the presence of an antagonist (AID 1259383). Also: top concentration of the series differs between compounds; nearly all actives have a fitted effect of over 15% in size. As to conditions: VM7Luc4E2 cells, ERE-luciferase, +ICI-182,780, 22 h; series mostly up to 92.4 µM. From the text:
National Center for Advancing Translational Sciences [NCATS] NIH Chemical Genomics Center [NCGC] U.S. Environmental Protection Agency [EPA] National Institutes of Environmental Health Sciences [NIEHS] National Toxicology Program [NTP] Assay overview: Estrogen receptor (ER), a member of nuclear hormone receptor plays an important role in development, metabolic homeostasis and reproduction. Two subtypes of ER, ER-alpha and ER-beta, have similar expression patterns with some uniqueness in both types. Endocrine disrupting chemicals (EDCs) and their interactions with steroid hormone receptors like ER causes disruption of normal endocrine function. Therefore, it is important to understand the effect of environmental chemicals in ER signaling pathway. For identifying ER agonists, VM7Luc4E2 cell line has been used in the current assay. VM7Luc4E2 cell line (provided by Denison MS, University of California) endogenously expresses full-length ER-alpha and is stably transfected with a plasmid containing four estrogen responsive elements (ERE) upstream of a luciferase reporter gene. This current screening for measuring luciferase reporter gene activity using VM7Luc4E2 cells against Tox21 10K library collection is a confirmation study on agonist mode screening in presence of ER-antagonist (ICI-182,780) at 10.0nM final concentration.
Assay Protocol Summary: VM7Luc4E2 cells were cultured in phenol red free assay medium containing 10% charcoal stripped FBS for 5 days prior to the assay. The cells were dispensed at 4,000 cells in 4uL of assay medium per well into white wall/solid-bottom 1536-well plates (Corning Life Sciences, Corning, NY) using a Multidrop Combi (Thermo Fisher Scientific Inc., Waltham, MA) dispenser. After the assay plates were incubated at 37C and 5% CO2 for 24hr, 1uL of 10.0nM (final concentration) ICI-182,780 or assay buffer was added using two separate tips of Flying Reagent Dispenser (FRD, Aurora Discovery, San Diego, CA). Then 23nL of compounds dissolved in DMSO at 15 concentrations and positive controls or DMSO only was transferred to the assay plates by a Pintool station (Wako, San Diego, CA). The assay plates were incubated at 37C and 5% CO2 for 22hr. For luciferase read, 4uL/well ONE-Glo reagent (Promega Corporation, Madison, WI) was added to each well using FRD and after 30min incubation at room temperature, luminescence signal was measured on ViewLux plate reader (PerkinElmer, Shelton, CT).
A general note: qHTS replaces the single test concentration by a dilution series.
`CCCCOC(=O)c1ccccc1`: the outcome was inactive.
On the same count and under the same terms, for `CC(=O)NCc1c(I)c(NC(C)=O)c(I)c(C(=O)O)c1I` the value was “inactive”.
The same measure, in the same setting: the result for `O=C1c2cccc3c2[C@H](CCC3)CN1[C@@H]1CN2CCC1CC2` reads “inactive”.
In the case of `Cc1c(I)c(=O)n(-c2ccccc2)n1C`, the outcome was inactive.
Same read-out and setting: the result for `Cc1cccc(C)c1OCC(C)N` (stereo not given) reads “inactive”; that for `Nc1ccc([N+](=O)[O-])c(N)c1`, “inactive”.
On to `C=C(C)C(=O)OCC(C)(C)COC(=O)C(=C)C`, for which the result was inactive.
As to `O=C1CC(c2ccc(Cl)cc2)CC(=O)N1`, the result was inactive.
Consider `CCCC(=O)C(C)=O`, for which the result was inactive.
The same measure, in the same setting: the result for `COc1cc(C(=S)N2CCOCC2)cc(OC)c1OC` reads “inactive”; that for `Nc1ncnc(Nc2ccccc2)n1`, “inactive”; that for `Nc1ccc(S(=O)(=O)Nc2ccc(Cl)nn2)cc1`, “inactive”.
On the same count and under the same terms, the result for `CC1(C)S[C@@H]2[C@H](N=CN3CCCCCC3)C(=O)N2[C@H]1C(=O)O` reads “inactive”.
Still for that read-out and setting: the result for `CCCCCCOc1ccccc1C(N)=O` reads “inactive”.
`CCCCNC1CC(C)(C)NC(C)(C)C1`: the result was inactive.
The same measure, in the same setting: the result for `CCOc1cc(NC(C)=O)ccc1C(=O)OC` reads “inactive”; that for `COCCOCCOCCOCCO`, “inactive”; that for `Cc1ccc(C=O)cc1C`, “inactive”.
Still for that read-out and setting: for `CC(C)C(=O)OCc1cccc(OC(=O)[C@@H]2N3C(=O)[C@@H](NC(=O)Cc4ccccc4)[C@H]3SC2(C)C)c1` the value was “inactive”; for `NC(CO)C(=O)NNCc1ccc(O)c(O)c1O` (stereo not given), “inactive”.
On to `Cc1ccccc1C(=O)Nc1ccc(C(=O)N2CCCC(N(C)C)c3ccccc32)cc1` (stereo not given), for which the outcome was inactive.
With `O=C(OCc1ccccc1)C(=O)OCc1ccccc1`, the result was inactive.
The same measure, in the same setting: the result for `CC(C)c1ccc2cc(C(C)C)ccc2c1` reads “inactive”.
Still for that read-out and setting: for `Cc1cc(C(C)(C)C)c(O)c(C)c1CC1=NCCN1` the value was “inactive”; for `O=C(OCC(O)CO)c1ccccc1Nc1ccnc2c(C(F)(F)F)cccc12` (stereo not given), “inactive”.
Same read-out and setting: for `CO[C@@H]1[C@@H](OC(N)=O)[C@@H](O)[C@H](Oc2ccc3c(O)c(NC(=O)c4ccc(O)c(CC=C(C)C)c4)c(=O)oc3c2C)OC1(C)C` the value was “inactive”; for `CCCCCCCCC(=O)Cl`, “inactive”.
With `CCOC(=O)/C=C/c1ccccc1`, the result was inactive.
Still for that read-out and setting: the result for `O=C1CCCC(=O)O1` reads “inactive”; that for `CC(C)N(c1ccccc1)C(C)C`, “inactive”.
The same measure, in the same setting: for `CCOC(=O)c1ccc(OC(=O)CCCCCN=C(N)N)cc1` the value was “inactive”.
The same measure, in the same setting: for `CNS(=O)(=O)CCc1ccc2[nH]cc(C3CCN(C)CC3)c2c1` the value was “inactive”; for `COc1cc2c(cc1OC)[C@@H]1CC(=O)[C@@H](CC(C)C)CN1CC2`, “inactive”.
With `O=S(O)(O)=S`, the activation is 0.31% [at 8.39 µM].
As for `CCOC(=O)c1ncn2c1CN(C)C(=O)c1cc(F)ccc1-2`, the result was inactive.
On to `CC[C@H](C)C(=O)O[C@H]1C[C@H](O)C=C2C=C[C@H](C)[C@H](CC[C@@H](O)C[C@@H](O)CC(=O)O)[C@H]21`, for which the result was inactive.
Still for that read-out and setting: for `C=C(C)C1CCC(C)(O)CC1` (stereo not given) the value was “inactive”; for `CC(C)CC(=O)O`, “inactive”.
Still for that read-out and setting: the result for `CC(C)(C)c1nnc(NS(=O)(=O)c2ccc(N)cc2)s1` reads “inactive”; that for `O=C1c2ccccc2C(=O)N1CCl`, “inactive”.

For the origin of these results see PubChem BioAssay (Tox21).
